# High-throughput results as filed in PubChem.
# An excerpt weighted towards active compounds, which were near 2.5% of everything screened.
# Cruzain Triton = blocks cruzain activity in presence of Triton detergent; purified cruzain, Z-FR-AMC fluorescence, 0.01% Triton; Potency, µM, without a hit: max response, negative = inhibition, hits mostly inhibitors; hit rate 0.43% among 200,000;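 further: plate controls were neutral wells for no effect and buffer without enzyme for full effect; nearly all actives have a fitted effect of over 40% in size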
# Target sequence (P25779 123-467 limits assumed): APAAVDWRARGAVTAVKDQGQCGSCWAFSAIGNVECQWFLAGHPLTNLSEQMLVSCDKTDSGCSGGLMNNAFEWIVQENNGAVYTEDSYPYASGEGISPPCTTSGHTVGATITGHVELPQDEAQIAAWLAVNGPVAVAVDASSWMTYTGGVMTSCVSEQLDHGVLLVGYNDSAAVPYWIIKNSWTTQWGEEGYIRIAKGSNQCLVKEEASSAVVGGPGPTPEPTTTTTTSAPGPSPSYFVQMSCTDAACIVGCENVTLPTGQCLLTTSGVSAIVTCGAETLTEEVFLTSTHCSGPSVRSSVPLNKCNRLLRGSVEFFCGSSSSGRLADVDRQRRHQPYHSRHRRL
#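 Steps: dispense cruzain (1.5 nM final) in acetate buffer pH 5.5 with DTT and 0.01% Triton X-100; pin-transfer compounds; incubate 15 min RT; add Z-FR-AMC (2 uM final); read fluorescence every 30 s, using the 60 s intensity change.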
# Cruzain noTriton = blocks cruzain activity in detergent-free assay | P25779 | Potency, µM, inactives show max response, negative = inhibition, usual class: inhibitors | hit rate 2.3% among 200,000 | purified cruzain, Z-FR-AMC fluorescence, no detergent;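 further: plate controls were enzyme without inhibitor for no effect and buffer without enzyme for full effect; nearly all actives have a fitted effect of over 40% in size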
#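 Purified cruzain at 1.5 nM, pre-incubated 15 min with compound at room temperature in 100 mM sodium acetate pH 5.5, 5 mM DTT, 0.00005% Triton X-100. Reaction started with 2 uM Z-FR-AMC; AMC fluorescence increase over 60 s gives rate.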
# The depositor's hits bear a star; ? = inconclusive; . = no result given. The call rests on the fitted dose curve; in most records, active means well fitted curve in the direction sought with a large enough effect; inconclusive means small, poorly fitted or top-dose-only effect, or another doubt; inactive means no such curve, though single readings can be large; an effect the other way counts as inactive or inconclusive. Potency means the concentration at half of the fitted maximal effect.
SMILES,Cruzain Triton,Cruzain noTriton
Cc1nn(-c2ccccc2)c(Cl)c1C1C(C#N)=C(N)Oc2c1c(C)nn2-c1ccccc1 (centres undefined),-2%,2%
CC(=O)Nc1ccc(NC(=O)c2cc3sccc3n2Cc2ccc(Cl)cc2)cc1,-1%,?
CCC(=O)N1c2ccc(S(=O)(=O)CCC(=O)Nc3ccc(Br)c(C)c3)cc2CC1C (centres undefined),-7%,-2%
COc1cccc(CNC(=O)Cn2c(=O)oc3cc(S(=O)(=O)N4CCCC4)ccc32)c1,-1%,14%
Cc1ccc(NC(=O)C2C3CCCC2C3c2ccccc2)cc1 (centres undefined),1%,?
Cc1[nH]n(-c2ncc(-c3ccccc3)s2)c(=O)c1C(c1ccc(Cl)cc1)C(C#N)C#N (centres undefined),?,13µM*
CC1=NN(c2nc(-c3ccc(C)cc3)cs2)C(=O)C1N=Nc1cccc(C)c1 (centres undefined),-5%,13µM*
Cc1ccc(-n2nc(C)c3c(C)cc(=O)n(CC(=O)NCc4ccc(OC(C)C)cc4)c32)cc1,11%,-2%
CSCCC(NC(=O)OC(C)(C)C)C(=O)NC(CC(C)C)C(N)=O (centres undefined),-1%,-2%
Cc1ccccc1CN1C(=O)c2ccccc2Sc2ccc(C(=O)NCc3ccccc3)cc21,1%,32µM*
COCc1c(Br)c(C)nc(OCC(=O)N/N=C/c2cc(C)n(-c3ccc([N+](=O)[O-])cc3)c2C)c1C#N,-3%,32µM*
Cc1sc2ncnc(SCC(=O)c3ccc(Cl)s3)c2c1C,-2%,10µM*
NC1(C(=O)NC2(C(=O)O)CCCC2)CCCC1,2%,-2%
COc1cccc(/C=N/NC(=O)c2ccc(-c3ccccc3)cc2)c1O,1%,16µM*
S=C([S-])NCCNC(=S)[S-].[Zn+2],32µM*,?
O=C(OCC(=O)N1CCCc2ccccc21)c1cccc(S(=O)(=O)N2CCc3ccccc32)c1,-4%,?
Cc1cc(C)c(/C=C/c2onc(C)c2S(=O)(=O)N2CCC(C(=O)Nc3ccc(Cl)c(C(F)(F)F)c3)CC2)c(C)c1,0%,5%
O=C(Cn1nnc(-c2ccccc2)n1)NCc1ccco1,1%,-1%
COC(=O)c1c(NC(=O)c2ccc(C)c(S(=O)(=O)Nc3ccccc3C)c2)sc2c1CCCC2,1%,7.9µM*
O=c1c(-c2ccc(F)cc2)nc2cncnc2n1C1CC1,1%,3%
CC1=NN(C(N)=S)C(=O)C1N=Nc1ccccc1C (centres undefined),?,25µM*
O=S(=O)(c1ccccc1)c1nc(-c2cccc(Cl)c2)oc1NCc1ccccc1,0%,9%
Nc1c(-c2nc(-c3ccc4c(c3)OCO4)cs2)c2ccccn2c1C(=O)c1ccc(Cl)cc1,0%,?
CCN(CC)CCCC(C)n1c(-c2ccccc2)nc2c(NCc3ccccc3)nc(C)nc21 (centres undefined),-1%,3%
COc1ccc(NC(=O)Cn2cc(S(=O)(=O)c3ccc(C)cc3)c(=O)c3ccccc32)cc1OC,-6%,?
SMILES,Cruzain Triton,Cruzain noTriton
Cc1ccc(S(=O)(=O)N2CCCc3cc(NC(=O)c4ccc(C(C)(C)C)cc4)ccc32)cc1,4%,3.2µM*
C=C[C@@]1(C)CC[C@H](O)[C@H]2C(=O)CCC[C@@H]21,2%,3%
Cc1ccc2c(Cl)cc(Cl)c(OCC(=O)Nc3cccc(S(N)(=O)=O)c3)c2n1,-10%,7%
NC(=O)c1c(NC(=O)c2ccc(S(=O)(=O)N(CCCl)CCCl)cc2)sc2c1CCCCC2,1%,4µM*
COc1cccc(NC(=O)CSc2ncnc3c2oc2ccccc23)c1,-4%,22%
CCOc1ccc(S(=O)(=O)N2Cc3ccccc3CC2C(=O)Nc2ccc(NC(C)=O)cc2)cc1 (centres undefined),-3%,?
Cc1cc(C(=O)CSc2nc(N)cc(=O)[nH]2)c(C)n1CCc1ccc(F)cc1,1%,25µM*
Cc1ccc(S(=O)(=O)n2ccc(-c3cccc(OCc4c(F)cccc4Cl)c3)n2)cc1,5%,7.9µM*
C/C=C\C[C@H](C)[C@H](O)[C@H]1C(=O)N[C@@H](CC)C(=O)N(C)CC(=O)N(C)[C@@H](CC(C)C)C(=O)N[C@@H](C(C)C)C(=O)N(C)[C@@H](CC(C)C)C(=O)N[C@@H](C)C(=O)N[C@@H](C)C(=O)N(C)[C@@H](CC(C)C)C(=O)N(C)[C@@H](CC(C)C)C(=O)N(C)[C@@H](C(C)C)C(=O)N1C,-4%,.
Cc1cccc(N2C(=O)c3cccc4c(N5CCCCC5)c([N+](=O)[O-])cc(c34)C2=O)c1C,-6%,?
CCOc1ccc(N2C(=O)CC(Sc3nc(-c4cccs4)cc(C(F)(F)F)c3C#N)C2=O)cc1 (centres undefined),-20%,13µM*
O=C(Nc1ccc2nn(-c3ccccc3)nc2c1)c1ccc2c(c1)OCCO2,-7%,?
COc1ccc(CN(Cc2ccco2)c2cnc(S(C)(=O)=O)nc2C(=O)Nc2ccc(C)cc2C)cc1,-4%,?
O=C(/C=C/c1ccco1)NC(=S)Nc1ccc(O)c(-c2nc3ccccc3s2)c1,0%,7.9µM*
Cc1cccc(CSc2ccc3nnc(-c4cccs4)n3n2)c1,-4%,32µM*
Nc1nonc1-c1nc2ccccc2n1CC(=O)Nc1ccc(F)cc1,-2%,-5%
Nc1nc2c(ncn2C2OC(COC(=O)c3ccccc3)C(OC(=O)c3ccccc3)C2OC(=O)c2ccccc2)c(=O)[nH]1 (centres undefined),-1%,7.9µM*
O=C(Cc1ccccc1)NNC(=O)Nc1ccc(Cl)c(Cl)c1,0%,-1%
COc1cc(/C=N/Nc2nc3ccccc3s2)ccc1OC(=O)c1ccccc1F,-3%,?
Cc1cc(C)cc(NC(=O)/C(C#N)=C/c2cn(CC(=O)NCc3ccco3)c3ccccc23)c1,-2%,16µM*
CCOC(=O)c1cc(-c2ccccc2)n(CCCC(=O)Nc2cccc(Cl)c2C)c1C,-2%,14%
O=S(=O)(c1ccc2nc(Nc3cccc(F)c3)ccc2c1)N1CCCC1,-17%,-29%
COc1cccc(CNC(=O)CCNS(=O)(=O)c2ccc3c(c2)CCCC(=O)N3)c1,-2%,-2%
Nc1nc(SCc2ccc([N+](=O)[O-])cc2)c2ncn([C@@H]3O[C@H](CO)[C@H](O)[C@H]3O)c2n1,-4%,4%
COc1ccc(-n2ncc(C(=O)N3CCc4ccccc4C3)c2C2CCN(C(=O)OC(C)(C)C)CC2)cc1,-1%,-16%
SMILES,Cruzain Triton,Cruzain noTriton
CCOC(=O)c1c(NC(=O)C2=C(C)NC(=S)NC2c2ccc(CC)cc2)sc(C)c1C (centres undefined),-5%,10µM*
Nc1nc(SCC(=O)Nc2ccc3c(c2)CCC3)n[nH]1,-2%,-17%
Cc1c(CCC(=O)NCCc2ccccc2)c(=O)oc2c(C)c(O)ccc12,-3%,-3%
CCOC(=O)c1c(-c2cccc([N+](=O)[O-])c2)csc1NC(=O)CCCOc1ccccc1,-4%,32µM*
COc1ccccc1CN1CCCC2(CCN(C(=O)c3ccncc3)CC2)C1,2%,4%
COc1cccc2sc(Nc3nnc(-c4ccccc4Cl)o3)nc12,1%,?
O=C(c1ccc(S(=O)(=O)N2CCCCC2)cc1)c1nnc(-c2ccc(Cl)cc2)o1,2%,-13%
CN(CCOc1ccc(-c2ccn(S(=O)(=O)c3cccc4ccccc34)n2)cc1)c1ccccn1,-1%,25µM*
O=C(Cn1c(=O)n(-c2ccc(Cl)cc2)c(=O)c2c3c(sc21)CCCCC3)Nc1cccc(Cl)c1,-2%,-9%
Clc1ccc(CCNc2nc3cc(Cl)c(Cl)cc3n3cnnc23)cc1,1%,-8%
CCOC(=O)C1=C(CP(=O)(c2ccccc2)c2ccccc2)NC(=O)NC1c1ccc(OC)cc1 (centres undefined),-3%,-1%
COc1ccc(N2CCN(C(c3ccccc3)c3sc4nc(-c5ccco5)nn4c3O)CC2)cc1 (centres undefined),0%,8%
COc1ccc(NC(=O)c2ccc3c(c2)CCN3S(=O)(=O)c2ccc(C)cc2)cc1Cl,1%,7.9µM*
